Compound activity from PubChem.
Anesthetic bind: qHTS Assay for Identification of Novel General Anesthetics; Ferritin light chain (Equus caballus), P02791; apoferritin/1-aminoanthracene competitive binding, fluorescence; Potency, µM (highest dose often 77.5 µM), most hits filed as inhibitors; 350,000 compounds, 0.074% hits; AID 485281, 2010; note: nearly all actives have a fitted effect of over 20% in size
Target sequence (P02791 2-175 limits assumed): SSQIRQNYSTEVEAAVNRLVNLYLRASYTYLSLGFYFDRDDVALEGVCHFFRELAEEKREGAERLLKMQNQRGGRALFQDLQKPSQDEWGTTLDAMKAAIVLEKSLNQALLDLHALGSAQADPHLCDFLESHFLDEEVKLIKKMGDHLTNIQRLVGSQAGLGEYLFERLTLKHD
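Horse-spleen apoferritin (10 uM) in 50% saturated 1-aminoanthracene in PBS was incubated 10 min at room temperature with compound. Fluorescence (ex 380, em 535 nm) was normalized to free and bound 1-AMA, with concentration-response fitted by a four-parameter Hill equation.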
N370S GC: qHTS Assay for Inhibitors and Activators of N370S glucocerebrosidase as a Potential Chaperone Treatment of Gaucher Disease; N370S GC spleen homogenate, 4MU-glucoside fluorescence; 330,000 compounds, 0.092% hits; Potency, µM (series often up to 59.4 µM), most hits filed as inhibitors
CBFb RUNX1 block: qHTS Assay for Compounds Blocking the Interaction Between CBF-beta and RUNX1 for the Treatment of Acute Myeloid Leukemia | AlphaScreen CBFb-His/RUNX1-biotin binding, biochemical | Potency, µM (doses to about 59.8 µM), usual class: inhibitors | 230,000 tested, under 10 active
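Proteins preincubated together for 20 min at RT before compound addition; 15 min later, nickel and streptavidin beads were added and left 90 min prior to AlphaScreen measurement.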
Integrin act MD: qHTS for Activators of Integrin-Mediated Alleviation for Muscular Dystrophy; Potency, µM (doses to about 38.3 µM), hits mostly activators; 350,000 compounds, 0.064% hits; alpha7betagal myoblasts, beta-gal FDG fluorescence, 48 h; note: nearly all actives have a fitted effect of over 60% in size
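Alpha7betagal+/- myoblasts (passage 13) were plated 16-24 hr, then exposed to compounds (1:260 dilution of DMSO stock) for 48 hours at 37C. After MPER lysis, β-galactosidase reporter activity was read as FDG fluorescence (ex 480/em 540) after 30 minutes.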
ClpP mod: qHTS Assay for Activators of ClpP. 340,000 compounds, 1.9% hits. purified B. subtilis ClpP, FRET peptide cleavage, 20 min. Potency, µM (titrated, usually from 57.5 µM). ATP-dependent Clp protease proteolytic subunit (Bacillus subtilis (strain 168)), P80244; active = well fitted falling curve with a large enough effect; inconclusive = small, poorly fitted or top-dose-only effect; inactive = no such curve, though single readings can be large or run the other way; note: the source files actives as falling curves though it sought activators and does not explain the sign; nearly all actives have a fitted effect of over 65% in size
Target sequence (P80244 whole entry, looked up): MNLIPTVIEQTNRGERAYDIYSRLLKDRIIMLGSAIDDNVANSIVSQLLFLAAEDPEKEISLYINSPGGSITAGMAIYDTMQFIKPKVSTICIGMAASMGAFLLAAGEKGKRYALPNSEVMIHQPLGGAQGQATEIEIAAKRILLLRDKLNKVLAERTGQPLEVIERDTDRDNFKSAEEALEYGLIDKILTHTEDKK
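ClpP 10 microg/mL final, pH 8 Tris/KCl buffer with BSA, glycerol, Tween-20; compound pinned in; FRET-FV substrate; RT 20 min; Ex320/Em430; ΔFRET vs ADEP 5.8 microM, DMSO, no enzyme.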
Glioma ERSR ind: qHTS for Inducers of the Endoplasmic Reticulum Stress Response (ERSR) in Human Glioma: qHTS; 420,000 compounds, 0.02% hits; U87-MG GRP78 promoter luciferase reporter, 16 h; AID 602332, 2012; Potency, µM, hits mostly activators; note: series mostly up to about 76 µM; nearly all actives have a fitted effect of over 35% in size
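Stably transfected U87-MG glioma cells carrying a GRP78-based luciferase sensor; 16 h compound incubation. Luminescence end-point read 10 min after Bright-Glo addition at room temperature.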
Hits are given with their value; 0 = inactive; ? = inconclusive; - = no result shown; [ ] = remark or other dose. This excerpt belongs to a sample that is enriched for hits. Unless noted, calls come from the whole dose curve; as a rule, active = well fitted curve in the direction sought with a large enough effect; inconclusive = small, poorly fitted or top-dose-only effect, or another doubt; inactive = no such curve, though single readings can be large; an effect the other way counts as inactive or inconclusive.

SMILES | Anesthetic bind | N370S GC | CBFb RUNX1 block | Integrin act MD | ClpP mod | Glioma ERSR ind
CC(C(=O)Nc1ccc(C#N)cc1)N(C)CC(=O)Nc1cccc(F)c1 (stereo not drawn) | 0 | 0 | 0 | 4µM | 0 | 0
CCOC(=O)c1cc(-c2ccc3c(c2)OCCO3)nc2c1c(C)nn2CCC#N | 0 | 0 | ? | 0 | ? | 0
CC(C)(CNC(=O)c1cnn(-c2nccc(-c3cccs3)n2)c1C1CC1)N1CCOCC1 | - | - | - | - | - | 0
O=C(c1cccc(N2CCCC2=O)c1)N1CCC(Oc2cccc(CN3CCN(c4ccccn4)CC3)c2)CC1 | - | - | - | - | - | 0
CCN1CCn2c3c(c4cc(Cl)ccc42)CCCC31 (stereo not drawn) | 0 | ? | 0 | 0 | 16µM | 0
O=C(NCC1Cc2cccc(-c3cnccn3)c2O1)c1ccc2c(c1)OCCO2 (stereo not drawn) | - | - | - | - | - | 0
CCOc1ccc(-n2c(C)nc3cc(C(=O)NCCCN4CCOCC4)ccc32)cc1 | 0 | 0 | 0 | 0 | 32µM | 0
CC1=CC(c2ccccc2)n2nc(N3C(=O)CCC3=O)nc2N1 (stereo not drawn) | 0 | 0 | 0 | 0 | 28µM | 0
Nc1ccc2c(c1)-c1ccccc1S(=O)(=O)N2 | 0 | 0 | 0 | 0 | 0 | 0
Cc1ccc2nc(-c3ccc(SCC(=O)Nc4ccc5c(c4)OCCO5)nc3)[nH]c2c1 | 0 | 0 | 0 | 0 | 0 | 0
Cc1nc2c([nH]1)C1(CCN(Cc3ccccc3)CC1)C(C#N)=C(N)O2 | 0 | 0 | 0 | 12.6µM | 15.8µM | 0
COc1cc(NC(=O)c2ccno2)cc(C(=O)Nc2cccc(C(F)(F)F)c2)c1 | 0 | 0 | 0 | 0 | 0 | 0
COc1ccc(S(=O)(=O)N2CCCCCC2)cc1C(=O)NCc1ccco1 | - | - | - | 0 | - | 0
O=C(NCCN1CCN(C(=O)c2cc3ccccc3oc2=O)CC1)c1cc2ccccc2oc1=O | 0 | 0 | 0 | 0 | ? | 0
COc1cccc(-c2nc(-c3ccccn3)no2)c1OC | 0 | 0 | 0 | 0 | 0 | 0
c1ccc(-c2nc(-c3ccccn3)no2)cc1 | 0 | 0 | 0 | 0 | 0 | 0
O=c1[nH]c2cc([N+](=O)[O-])cc([N+](=O)[O-])c2[nH]c1=O | 0 | 0 | 0 | - | - | 0
CCc1nc2sc(C(C)=O)c(N)c2c2c1CCCC2 | 0 | ? | ? | ? | 0 | 0
CCOC(=O)Cn1c(-c2cccs2)cc2cc(Cl)ccc21 | 0 | - | - | - | 22µM | 0
CN(C=O)c1cc([N+](=O)[O-])ccc1OCc1ccccc1 | - | - | - | 0 | 0 | 0
CCCN(CCC)c1ccc(/C=C/c2ccnc3ccccc23)cc1 | - | - | - | - | 0 | 0
COc1ccc2oc(C(=O)Nc3nc4ccc(S(C)(=O)=O)cc4s3)c(C)c2c1 | - | 0 | - | 0 | 15.8µM | 0
COc1ccc(S(=O)(=O)N2CCN(C(=O)CNC(=O)c3ccc4c(c3)OCO4)CC2)cc1 | - | 0 | - | 0 | 28µM | 0
COc1ccc(C(CNC(=O)CSc2ccc(Br)cc2)N2CCOCC2)cc1 (stereo not drawn) | - | 0 | - | 0 | - | 0
CCC(c1nnnn1Cc1ccc(F)cc1)N(CCCO)Cc1cc2cc3c(cc2[nH]c1=O)OCO3 (stereo not drawn) | 0 | 0 | 0 | 0 | 32µM | 0
SMILES | Anesthetic bind | N370S GC | CBFb RUNX1 block | Integrin act MD | ClpP mod | Glioma ERSR ind
COC(=O)c1cc2ccsc2n1CC(=O)N1CCCc2ccccc21 | ? | ? | 0 | 0 | 0 | 0
CCOc1cccc(-c2nn(-c3ccccc3)cc2/C=C(/C#N)C(=O)NCCCn2ccnc2)c1 | ? | ? | ? | 0 | 25.1µM | 0
CCOC(=O)c1[nH]c2ccc(OC)cc2c1NC(=O)CN1CCSCC1 | 0 | 0 | 0 | 0 | 13µM | 0
O=[N+]([O-])c1ccc(Nc2ccccc2O)c2nonc12 | 17.8µM | 0 | - | 0 | 0 | 0
CC(=O)N(CCc1ccccc1C)Cc1cc2cc3c(cc2[nH]c1=O)OCO3 | 0 | 0 | 0 | 0 | 28µM | 0
O=C1NC(c2ccc3ccccc3c2)Nc2ccccc21 (stereo not drawn) | - | - | - | 0 | 0 | 0
O=C(c1cnn2cccnc12)N1CCOc2ccc(C(O)C(c3ccccc3)c3ccccc3)cc2C1 (stereo not drawn) | - | - | - | - | - | 0
Cc1cn2c(=O)cc(COc3cccc(NC(=O)c4ccc(C(C)(C)C)cc4)c3)nc2s1 | 0 | - | - | - | 28.2µM | 0
COc1cc(=O)n2c(c1C(=O)N1CCc3ccccc3C1)CCN(Cc1ccc(CO)o1)CC2 | - | - | - | - | - | 0
COc1ccc(-c2cc3cc4c(cc3cn2)OCO4)cc1 | - | - | - | 0 | 14µM | 0
Clc1ccc2[nH]c3c(c2c1)CCc1cn[nH]c1-3 | ? | 0 | 0 | 0 | 28.2µM | 0
O=C(O)CN(c1ccccn1)S(=O)(=O)c1ccc(Cl)cc1 | 0 | 0 | 0 | 0 | ? | 0
CCOC(=O)Cn1c(=N)n(CCOc2ccc(F)cc2)c2ccccc21 | 0 | 0 | 0 | 0 | 4µM | 0
COc1cc(-c2cnc3ccccc3c2)cc2c1OCCN(C(=O)CCC(=O)c1ccc(F)cc1)C2 | - | - | - | - | - | 0
c1ccc2c(c1)NC1(CCCCCC1)n1c-2nc2ccccc21 | 0 | 0 | 0 | 0 | 0 | 0
Cc1cc(C)n(-c2cccc(C(=O)NCC3Cc4cccc(-c5ccccn5)c4O3)c2)n1 (stereo not drawn) | - | - | - | - | - | 0
CCCCc1ccc(NC(=S)Nc2cccnc2)cc1 | 0 | 0 | 0 | 0 | 0 | 0
CCCCc1cc(=O)oc2cc(C)c3c(C)coc3c12 | 0 | - | - | - | 28µM | 0
CSc1nnc(-c2sc(-c3ccccc3)nc2C)n1C | 0 | 0 | 0 | 0 | 25.1µM | 0
CC(C)(C)NC(=O)C(c1ccc(O)cc1)N(Cc1ccco1)C(=O)Cn1nnc(-c2cccs2)n1 (stereo not drawn) | 0 | 0 | 0 | 0 | 0 | 0
O=C(NCc1cccc(Cl)c1)c1ccc(-c2ccc(F)c(F)c2)c2ccoc12 | - | - | - | - | 16µM | 0
CCC1(c2cnc[nH]2)Cc2ccccc2C1 | - | - | - | - | - | 0
OC(C[n+]1c(Cl)ccc2ccccc21)c1ccccc1 (stereo not drawn) | - | - | - | - | 0 | 0
Cc1c(C#N)c2ncn(CCCN(C)C)c(=O)c2n1-c1ccccc1 | 0 | 0 | 0 | 0 | 0 | 0
CCOC(=O)C1(Cc2ccccc2)CCN(Cc2cccn2-c2nccs2)CC1 | 0 | 0 | 0 | 0 | 4.5µM | 0
CCCCCNCC(=O)Nc1cccc(C(=O)Nc2cccc(C(F)(F)F)c2)c1 | ? | 0 | 0 | 0 | 28µM | 0
O=C(NC1CCS(=O)(=O)C1)c1ccc(-c2ccc(Br)cc2)o1 (stereo not drawn) | 0 | 0 | 0 | 0 | 15.8µM | 0
CC(Sc1nnnn1-c1ccc(Cl)cc1)C(=O)NCC(=O)Nc1ccc(F)c(F)c1F (stereo not drawn) | 0 | 0 | 0 | 0 | 25.1µM | 0
